# About 83,000 compounds went through this panel and 20% of them were active in at least one assay; those are over-represented in the sample as a whole.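 A percent growth of 40 corresponds to 60% growth inhibition; 0 means no net growth; -100 means all cells died. Active threshold: below 10.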 A number with no mark means an inactive call. Calls of active or inactive are those of the source.
# Experiments:
# Assay in all cases: NCI-60 one-dose screen, 48 h (100 = growth as untreated, 0 = no growth, -100 = all killed)
# Settings in all cases: 10 µM unless noted
# T-47D breast = test system: T-47D breast
# BT-549 breast = test system: BT-549 breast
# MDA-MB-435 melanoma = test system: MDA-MB-435 melanoma
# SW-620 colon = test system: SW-620 colon
# MCF7 breast = test system: MCF7 breast
# HCT-116 colon = test system: HCT-116 colon
# HCC-2998 colon = test system: HCC-2998 colon
# KM12 colon = test system: KM12 colon
Structure (SMILES),growth (T-47D breast),growth (BT-549 breast),growth (MDA-MB-435 melanoma),growth (SW-620 colon),growth (MCF7 breast),growth (HCT-116 colon),growth (HCC-2998 colon) [%],growth (KM12 colon)
CCOC(=O)CC1CSC(Nc2ccccc2)=N1 (configuration not stated),87.9%,114%,105%,108%,89.7%,107%,102,99%
CCn1cc(CNc2ccc(C(=O)Nc3cc4cc(OC)c(OC)cc4c(C)n3)cc2)cn1,-3.23% (active),24.6%,10.5%,75.3%,46.6%,46.8%,87.8,33.3%
COc1ccccc1N(C(C)=O)C1=C(Cl)C(=O)c2ccccc2C1=O,-33.1% (active),-4.47% (active),-13.3% (active),-65.2% (active),11.8%,-29.1% (active),19.5,-11.4% (active)
O=S1(=O)C=C(c2ccccc2)C(c2ccccc2)=C1,-63.4% (active),79.6%,25.4%,-82.9% (active),6.2% (active),-74.8% (active),15.5,16.5%
